Hit rate of the full screen: of about 200,000 compounds, about 720 (0.36%) were called active. Inconclusive results (about 8%) are left out. Calls follow the shape of the dose curve; as a rule, active = well fitted activation curve with a large enough effect; inconclusive = small, poorly fitted or top-dose-only effect, or effect the other way, or another doubt; inactive = flat fitted curve, though single readings scatter. Some of the results follow.
molecular target: Lysosomal alpha-glucosidase (Homo sapiens) (UniProt P10253); assay: qHTS Assay for Activators of Human alpha-Glucosidase as a Potential Chaperone Treatment of Pompe Disease; conditions: purified enzyme, 4-MU-alpha-glucoside fluorescence, 20 min; series mostly up to 76.9 µM; also: nearly all actives have a fitted effect of over 80% in size
Text: NIH Chemical Genomics Center [NCGC] NIH Molecular Libraries Probe Production centers Network [MLPCN] MLPCN Grant: 1R03MH084841-01 Assay Submitter (PI): Wei Zheng NCGC Assay Overview: Alpha-glucosidase is responsible for hydrolysis of terminal, non-reducing 1,4-linked alpha-D-glucose residues with release of alpha-D-glucose. It is a lysosomal hydrolase that is required for the degradation of a small percentage (1-3%) of cellular glycogen in human. Deficiency of this enzyme results in glycogen-storage disease type II (GSDII), also referred to as Pompe disease, an autosomal recessive disorder. Structurally normal glycogen is accumulated in lysosomes and cytoplasm in affected patients, primarily in muscle tissues. Excessive glycogen storage within lysosomes may interrupt normal functioning of other organelles and leads to cellular injury. In turn, this leads to enlargement and dysfunction of the entire organ involved (eg, cardiomyopathy and muscle weakness). It has reported that the improper folding and trafficking of alpha-glucosidase resulting from the genetic mutations may account for a significant number of Pompe patients. […] We optimized this alpha-glucosidase assay in 1536-well plate format for identifying the novel small molecule inhibitors with the structures other than the sugar analogs in order to develop the new pharmacological chaperones, but are also able to detect potential activators. In conjunction with assays against alpha-galactosidase (AID 1467), fluorogenic false positive compounds can be identified.
NCGC Assay Protocol Summary: This is a fluorogenic enzyme assay with 4-methylumbelliferyl-alpha-D-[…] as the substrate and human alpha-glucosidase as the enzyme preparation. Upon the hydrolysis of this fluorogenic substrate, the resulting product, 1. 4-methyllumbelliferone, can be excited at 365 nm and emits at 440 nm which can be detected by a standard fluorescence plate reader. Data were normalized to the controls for basal activity (without enzyme) and 100% activity (with enzyme). In the AC50 values were determined from concentration-response data modeled with the standard Hill equation. Assay buffer: 50 mM citric acid (titrated with potassium phosphate to pH 5.0), 0.005% Tween-20, pH 5.0. (pH 5.0 is an optimal condition for this enzyme assay) 1536-well assay protocol for the human alpha-glucosidase: (1) Add 2 ul/well of enzyme (4 nM final) (2) Add 23 nL compounds in DMSO solution. The final titration was 0.7 nM to 77 uM. (3) Add 1 ul of substrate (400 uM final) (4) Incubate at room temperature for 20 min. (5) Add 2 ul stop solution (1M NaOH and 1M Glycine mixture, pH 10) (6) Detect the assay plate in a ViewLux plate reader (PerkinElmer) with Ex=365 nm and Em=440nm. Keywords: Alpha-glucosidase, Pompe Disease, pharmacological chaperone, chaperone therapy, high throughput screening, alpha-glucosidase inhibitor, MLSMR, MLSCN, NIH Roadmap, qHTS and NCGC
Potency is read from the fitted curve at half-maximal effect.

Potency, active:
Cc1cc(=O)n2ccccc2c1C#N 35.5 µM, Cc1cc(-n2c(=O)c(C#N)cc3c(=O)n4cccc(C)c4nc32)no1 35.5 µM, CCOCCCn1c(=NC(C)=O)c(C(=O)OCC)cc2c(=O)n3ccccc3nc21 39.8 µM, Fc1ccc(-n2c(-c3ccco3)nc3nc4ccccc4nc32)cc1 7.94 µM, COc1ccc(C2C3=C(CCCC3=O)Nc3nc(-c4cc(OC)c(OC)c(OC)c4)nn32)cc1OC (centres undefined) 35.5 µM, CCC(=O)N1N=C(c2ccc(NS(=O)(=O)CC)cc2)CC1c1ccc(C)cc1 (centres undefined) 35.5 µM, CCn1cc(C2C(C(=O)Nc3ccc(Br)cn3)=C(C)NC3=C2C(=O)CCC3)c(C)n1 (centres undefined) 31.6 µM, CCc1c(C)c2cc(Cl)c(O)c(CN(C)C)c2oc1=O 31.6 µM, Cc1ccc(C)c(-n2c(=O)c(C#N)cc3c(=O)n4ccccc4nc32)c1 35.5 µM, CC(=O)c1ccc(-c2cccs2)s1 35.5 µM, CCc1cc(=O)oc2c(CN3CCN(C)CC3)c(O)c(Cl)cc12 31.6 µM, COP(=O)(OC)c1nc(-c2cccc3ccccc23)oc1NCc1ccccc1 35.5 µM, Cc1cc(=O)oc2cc(OC(=O)CCN3C(=O)c4ccccc4C3=O)ccc12 25.1 µM, COc1ccc(CNc2oc(-c3cccc4ccccc34)nc2C#N)cc1 28.2 µM, CCN(CC)Cc1c(O)c(Cl)cc2c(C)c(C)c(=O)oc12 35.5 µM, COc1ccc(-c2cn3cccnc3n2)cc1F 28.2 µM, Cc1ccc2nc3c(cc(C#N)c(=O)n3-c3nccs3)c(=O)n2c1 35.5 µM, Cc1ccc(N(C)S(=O)(=O)c2cccc(C(=O)Oc3ccc4c(C)cc(=O)oc4c3)c2)cc1 31.6 µM, CCCCC[n+]1cccc2c3ccccc3ccc21 35.5 µM, CCCc1cc(NCCCCO)n2c(nc3ccccc32)c1C#N 35.5 µM, C=CCNc1oc(-c2cccc3ccccc23)nc1C#N 31.6 µM, CCCCN1C=C(C(=O)OC)C(c2ccccc2Cl)C(C(=O)OC)=C1 22.4 µM, CCN(c1ccccc1)S(=O)(=O)c1cc(C(=O)Oc2ccc3c(C)cc(=O)oc3c2)ccc1C 28.2 µM, CCCCNC(=O)CCC(=O)Nc1ccc2nc(N3CCC(C)CC3)cc(C)c2c1 39.8 µM, Cc1ccc(S(=O)(=O)Nc2ccc(-c3nc4ccc(C)cc4s3)cc2)cc1 35.5 µM, Cc1cc(NC(C)C)n2c(nc3ccccc32)c1C#N 35.5 µM, c1coc(CNc2nc(N3CCCCC3)nc3ccccc23)c1 39.8 µM, Cn1c(C(=O)NCc2ccccn2)cc2c(=O)n3ccccc3nc21 28.2 µM, O=c1oc2c(CN3CCCCC3)c(O)ccc2c2c1CCCC2 35.5 µM, COc1ccc2cc3cc(C(=O)NCc4ccco4)oc3nc2c1 31.6 µM, CCN1CCN(C(=O)c2cc3c(=O)n4ccccc4nc3n2Cc2ccccc2)CC1 31.6 µM, c1ccc2c(NCC3CCCO3)nc(N3CCCCC3)nc2c1 (centres undefined) 39.8 µM, N#C/C(=C(/O)CCCl)c1ccccn1 39.8 µM, COc1cc(OC)c(-c2nc3ccccc3s2)cc1OC 35.5 µM, COCCN(CCOC)C(=O)c1cc2c(=O)n3ccccc3nc2s1 35.5 µM, CNC(=O)c1cc2ccc(OC)cc2oc1=O 28.2 µM, CN(C)Cc1c(O)ccc2c3c(c(=O)oc12)CCCCC3 35.5 µM, O=[N+]([O-])c1cccc(Nc2c3ccccc3nc3ccccc23)c1 28.2 µM, Cc1cc(=O)[nH]c2cc(O)ccc12 35.5 µM, CCCCn1c(NS(=O)(=O)c2ccccc2)c(S(=O)(=O)c2ccc(C)cc2)c2nc3ccccc3nc21 35.5 µM, CCCc1cc(=O)oc2c(CN3CCCC3)c(O)ccc12 35.5 µM, Cc1cc(N2CCC(C)CC2)nc2ccc(N3C(=O)CCC3=O)cc12 31.6 µM, CCCCn1c(NS(=O)(=O)c2ccc(C)cc2)c(S(=O)(=O)c2ccccc2)c2nc3ccccc3nc21 50.1 µM, CCN1c2ccccc2-c2nc3ccccc3n2C1c1ccco1 (centres undefined) 35.5 µM, Cc1cc(=O)oc2c(CN(CC(C)C)CC(C)C)c(O)ccc12 31.6 µM, CC(=O)Oc1ccc2cc(-c3nc4ccccc4n3C)c(=O)oc2c1 35.5 µM, CC(=O)Oc1cc(OC(C)=O)c2c(C)cc(=O)oc2c1 35.5 µM, Cc1ccc(C)n1-c1nccc(-c2ccco2)n1 22.4 µM, Cn1c(C(=O)N2CCc3ccccc3C2)cc2c(=O)n3ccccc3nc21 31.6 µM, COC(=O)Cc1c(C)c2ccc(O)c(CN3CCCC(C)C3)c2oc1=O (centres undefined) 35.5 µM, O=C(c1cc2c(s1)-c1ccccc1OC2)N1CCCC1 28.2 µM, CCCCCOC(=O)c1c(N)n(CCOC)c2nc3ccccc3nc12 35.5 µM, Cc1cccc(N=c2oc3cc(O)ccc3cc2C(N)=O)c1 35.5 µM, CCc1ccc(S(=O)(=O)c2nnn3c2nc(NCCNC(C)=O)c2ccccc23)cc1 31.6 µM, CCCCc1cc(=O)oc2c(CN(CC)CC)c(O)c(Cl)cc12 35.5 µM, CCSc1ccc(-c2nn(-c3ccccc3)cc2/C=C(/C#N)C(=O)NC)cc1 25.1 µM, CN(C)c1c2ccccc2nc2c(F)c(F)c(F)c(F)c12 39.8 µM, Cc1cc(C)c2c(n1)nn1c(NCCN3CCOCC3)cc(C)nc21 28.2 µM, Cc1cc(C)c2c(n1)nn1c(NCCCN(C)C)cc(C)nc21 39.8 µM, CC(C)C(=O)Nc1c2c(nc3ccccc13)N(C)CC2 35.5 µM, CCc1cc(=O)oc2c(C)c(O)c(CN(C)C)cc12 35.5 µM, COCCN1C=C(C(=O)OC)C(c2ccccc2Cl)C(C(=O)OC)=C1 31.6 µM, CCOc1ccc2nc(N3CCOCC3)nc(C)c2c1 39.8 µM, CCOC(=O)c1cnc2sc3c(n2c1=O)CCCC3 39.8 µM
